MCL1-BIM inh: disrupts human MCL1 binding to BIM-BH3 peptide. Q07820. GST-MCL1 / FITC-Bim-BH3 fluorescence polarization. inhibition, % at 10.9 µM. 0.68% of 320,000 active. AID 2057;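 active = inhibition above the mean inhibition of all tested compounds plus 3 SD, set per campaign, cut at about 40% in these data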;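 note: 0% = DMSO wells and 100% = unlabeled Bim-BH3 peptide control; higher means more loss of mP so more displacement of Bim peptide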
Target sequence (Q07820 whole entry, looked up): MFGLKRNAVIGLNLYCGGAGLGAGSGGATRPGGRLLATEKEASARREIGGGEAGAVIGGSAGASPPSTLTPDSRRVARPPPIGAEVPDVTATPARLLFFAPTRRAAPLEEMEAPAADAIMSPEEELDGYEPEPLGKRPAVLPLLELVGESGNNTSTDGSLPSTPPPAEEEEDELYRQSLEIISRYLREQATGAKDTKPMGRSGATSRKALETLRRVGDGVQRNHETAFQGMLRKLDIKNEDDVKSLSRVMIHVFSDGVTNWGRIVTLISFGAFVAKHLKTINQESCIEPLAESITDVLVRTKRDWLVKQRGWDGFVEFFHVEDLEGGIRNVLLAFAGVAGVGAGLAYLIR
Bcl-xL primary: inhibitors of human Bcl-xL; GST-Bcl-xL / FITC-Bim BH3 peptide fluorescence polarization; inhibition, % at 10.9 µM; 0.7% of 320,000 active;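 active = inhibition above the mean of all tested compounds plus 3 SD, cutoff set per campaign, cut at about 30% in these data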;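 note: 0% = DMSO wells and 100% = unlabeled Bim-BH3 peptide competitor; inhibitors lower millipolarization by displacing the labeled peptide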
Target sequence (Q07817 whole entry, looked up): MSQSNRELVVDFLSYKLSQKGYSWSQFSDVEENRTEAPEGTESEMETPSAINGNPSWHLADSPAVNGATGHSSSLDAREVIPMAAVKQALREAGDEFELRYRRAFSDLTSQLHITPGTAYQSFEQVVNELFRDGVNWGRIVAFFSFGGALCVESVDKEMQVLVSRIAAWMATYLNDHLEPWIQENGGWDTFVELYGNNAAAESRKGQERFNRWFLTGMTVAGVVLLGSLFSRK
Mcl-1 Bim block: disrupts Bim peptide binding to human Mcl-1. inhibition, % at 10 µM. Bead-based flow cytometry, Bim peptide-Mcl-1 binding. 0.1% of 190,000 active; in the data active = inhibition above about 40%;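 note: 0% = no compound tracer wells and 100% = peptide blocker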
Mcl1-Bid inh: Mcl-1/Bid interaction inhibition | inhibition, % at 21.7 µM | 0.97% of 220,000 active | TR-FRET Mcl-1/Bid-Dy647 peptide binding, 1536-well;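 active = compounds that cut the binding signal by more than half at the single screening dose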;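 note: His-tagged Mcl-1 with europium anti-His antibody binding Bid BH3 peptide; 0% = Mcl-1 plus peptide wells and 100% = peptide-only wells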
GLD-1 TGE inh: GLD-1-TGE RNA interaction inhibition (C. elegans). purified GLD-1 + fluorescein TGE RNA, fluorescence polarization. AID 2280. inhibition, % at 5.96 µM. Q17339. 0.44% of 320,000 active;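 active = percent inhibition above a per-plate cutoff, the plate mean of test compounds plus 3 SD, cut at about 30% in these data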;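 note: 0% = DMSO wells with GLD-1 and probe and 100% = wells lacking GLD-1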
Mcl1-Noxa inh: Mcl-1/Noxa interaction inhibition | Q07820 | TR-FRET Mcl-1/Noxa peptide binding, 2 h | inhibition, % at 21.7 µM | 1.5% of 220,000 active;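 active = compounds that cut the protein-peptide binding signal by more than 50% relative to plate controls in a single-dose test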;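 note: His-tagged Mcl-1 with rhodamine Noxa BH3 peptide and terbium anti-His antibody; 0% = Mcl-1 plus Noxa peptide wells and 100% = peptide-only wells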
BCLXL inh confirm: counter-screen for MCL1 inhibitors: confirmation of human Bcl-xL inhibitors; shares compounds with MCL1-BIM inh; GST-Bcl-xL / FITC-Bim BH3 peptide FP binding; inhibition, % at 10.9 µM; 54% of 1,700 active; AID 2166;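 active = inhibition above a cutoff equal to the mean inhibition of all tested compounds plus 3 SD, cut at about 30% in these data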;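 note: 0% = DMSO wells and 100% = unlabeled Bim BH3 control peptide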
MCL1 inh confirm: MCL1-BIM-BH3 interaction inhibition, confirmation; 61% of 1,700 active; GST-MCL1 / FITC-Bim-BH3 fluorescence polarization; AID 2168; inhibition, % at 10.9 µM; shares compounds with MCL1-BIM inh;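 active = inhibition above the average of all tested compounds plus 3 SD, cut at about 40% in these data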;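 note: 0% = DMSO wells and 100% = unlabeled Bim-BH3 control peptide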
GLD1 RNA confirm: confirmation of C. elegans GLD-1 TGE RNA binding inhibitors. shares compounds with GLD-1 TGE inh. GLD-1/FL-TGE RNA fluorescence polarization, biochemical. inhibition, % at 5.96 µM. 10% of 550 active;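 active = average inhibition across triplicates above the hit cutoff set in the primary screen, cut at about 32% in these data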;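 note: 0% = GLD-1 with RNA probe and DMSO and 100% = wells lacking GLD-1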
Numbers without * were called inactive; nt = no result shown; + = active, no number. Compounds with a hit are over-represented: about 2.3% of the library has one in this group of screens.

SMILES	MCL1-BIM inh	Bcl-xL primary	Mcl-1 Bim block	Mcl1-Bid inh	GLD-1 TGE inh	Mcl1-Noxa inh	BCLXL inh confirm	MCL1 inh confirm	others
O=[N+]([O-])c1cc(CN2CCCC2)c2cccnc2c1O	88*	16	-3	10	-1	75*	14	94*
Cc1ccccc1NC(C)C(=O)N/N=C/c1c[nH]c2ccccc12 (stereo unspecified)	-2	3	-1	-32	9	9	nt	nt
COCCN(Cc1ccccc1)C(=O)c1cccc(S(=O)(=O)N(C)c2c(C)n(C)n(-c3ccccc3)c2=O)c1	4	0	nt	nt	9	nt	nt	nt
COc1ccc2nc(-c3ccco3)c(-c3ccco3)nc2c1	88*	49*	3	26	23	101*	76*	126*
Cc1cccn2c(=O)c3cc(C#N)c(=NC(=O)c4ccco4)n(Cc4ccco4)c3nc12	15	14	nt	-20	4	40	nt	nt
O=C(O)c1ccccc1N=Nc1ccc(O)cc1	64*	58*	nt	nt	39*	nt	52*	60*	GLD1 RNA confirm=33*
CN(C)c1ccc(C(CNC(=O)c2ccc(-c3ccccc3)cc2)N2CCOCC2)cc1 (stereo unspecified)	89*	80*	nt	nt	37*	nt	6	-2	GLD1 RNA confirm=-2
O=Cc1c(Cl)nc2ccccn2c1=O	59*	56*	nt	28	19	-21	10	11
COc1cc(OC)cc(C(=O)NCCCCCCNC(=O)c2cc(OC)cc(OC)c2)c1	48*	44*	nt	nt	24	nt	38*	49*
CCN(C(=O)CSc1nnc(SC(C)C)s1)C1CCS(=O)(=O)C1 (stereo unspecified)	2	1	nt	nt	2	nt	nt	nt
O=C(C1CCC(=O)N(C2CCCCCC2)C1)N1CCN(c2ccccc2Cl)CC1 (stereo unspecified)	57*	89*	nt	nt	31*	nt	10	-4	GLD1 RNA confirm=3
CN1C[C@H](C(=O)NC2(C)OC3(O)[C@@H]4CCCN4C(=O)[C@H](Cc4ccccc4)N3C2=O)CC2c3cccc4[nH]cc(c34)C[C@H]21 (stereo partly specified)	38	36*	nt	nt	33*	nt	nt	nt	GLD1 RNA confirm=2
CCCCNc1c(N)n(CCCC)c(=O)[nH]c1=O	52*	36*	1	-47	37*	10	56*	79*	GLD1 RNA confirm=79*
CN(C)/C=C1\SC(=S)N(c2ccc(F)cc2)C1=O	10	8	nt	-35	2	16	nt	nt
Cc1ccc(S(=O)(=O)N2CCOCC2)cc1C(=O)N1C(=O)c2cccc(N)c2C1=O	32	30*	-1	97*	32*	17	nt	nt	GLD1 RNA confirm=18
CCOc1cc(C(c2c(O)nc(SC)[nH]c2=O)c2c(O)nc(SC)[nH]c2=O)ccc1O	97*	84*	nt	nt	68*	nt	65*	76*
CC(=O)N1c2ccc(S(=O)(=O)N3CCC(C(=O)NC(C)c4ccccc4)CC3)cc2CC1C (stereo unspecified)	-6	-5	nt	nt	0	nt	nt	nt
O=C(O)c1ccc2c3c(ncnc13)-c1ccccc1C2=O	74*	72*	-4	13	60*	22	121*	142*	GLD1 RNA confirm=45*
CCS(=O)(=O)NCc1ccc2[nH]c3c(c2c1)CCCC3	73*	59*	-3	-40	40*	3	49*	70*
CC(=O)Oc1ccc(N2C(=O)C3C(C2=O)C(C(=O)c2ccc(Cl)cc2)N2CCCC32)cc1 (stereo unspecified)	74*	78*	nt	-21	58*	17	66*	86*	GLD1 RNA confirm=14
CN1CCN(S(=O)(=O)c2ccc(NC(=S)NC(=O)c3ccccc3)cc2)CC1	-9	-12	-2	-28	-9	13	nt	nt
N#CC1=C(N)C2=CCCC[C@H]2[C@H](c2cccc(F)c2)C1(C#N)C#N	45*	44*	-7	-56	37*	24	24	25	GLD1 RNA confirm=1
Cc1ccccc1CN(C)Cc1cc(=O)oc2c(C)c(C)ccc12	64*	3	nt	nt	-8	nt	12	7
Cc1ccc(NCc2ccccc2O)cc1C	1	4	-1	-43	7	17	nt	nt
Cc1ccc(S(=O)(=O)N2CCOCCOCCOCCOCCOCC2)cc1	-3	9	nt	nt	4	nt	nt	nt
SMILES	MCL1-BIM inh	Bcl-xL primary	Mcl-1 Bim block	Mcl1-Bid inh	GLD-1 TGE inh	Mcl1-Noxa inh	BCLXL inh confirm	MCL1 inh confirm	others
CCOC(=O)c1cc2c(ccn2C)n1CC(=O)N(Cc1ccccc1)c1ccc(F)cc1	13	9	-4	-75	37*	8	nt	nt	GLD1 RNA confirm=47*
CC(CN1CCCC1)OC(=O)c1ccc(Br)cc1 (stereo unspecified)	-4	4	nt	nt	5	nt	nt	nt
CCC(=O)Nc1ccc(/C(C)=N\NC(=O)c2ccc(C)s2)cc1	3	0	0	-9	-6	-5	nt	nt
Cc1nc(SCC(=O)Nc2nc3ccccc3s2)c(C#N)c(C)c1C	-9	-1	-6	-35	1	17	nt	nt
COc1cccc2cc(C(=O)C3=C(O)C(=O)N(c4cc(C)on4)C3c3cccs3)oc12 (stereo unspecified)	-15	-5	nt	nt	7	nt	nt	nt
O=C(O)c1ccc(Cl)c2c1C1C=CCC1C(c1ccccn1)N2 (stereo unspecified)	115*	85*	5	56*	39*	89*	58*	82*	GLD1 RNA confirm=21
Cc1ccc(S(=O)(=O)N2CCN(C(=O)COC(=O)CSc3ccccc3)CC2)c(C)c1	-1	0	nt	nt	5	nt	nt	nt
CC(C)(C)NC(=O)NC(=O)CN1CCCc2ccccc21	84*	77*	-4	-72	6	-3	11	13
CN(C)/C=C1\SC(=S)N(c2ccc(Br)cc2)C1=O	176*	131*	nt	-28	73*	29	+	+	GLD1 RNA confirm=32*
CC(C)c1nc(CNC(=O)C2CCC(=O)N(CCc3ccc(Cl)cc3)C2)no1 (stereo unspecified)	-6	1	nt	nt	1	nt	nt	nt
COc1ccc(NC(=O)CC23CC4CC(C2)CC(n2nnc(C)n2)(C4)C3)cc1	1	6	-1	-12	3	8	nt	nt
CCCc1nc2nc(C)c(NS(=O)(=O)c3ccc(CC(C)C)cc3)c(=O)n2[nH]1	-1	4	nt	nt	-2	nt	nt	nt
Oc1c(Br)cc(Br)cc1C=Nc1cccc2ncccc12	73*	74*	nt	nt	53*	nt	43*	55*	GLD1 RNA confirm=3
O=C(C1=C(O)C(=O)N(CCN2CCOCC2)C1c1cccc(F)c1)c1cc2ccccc2o1 (stereo unspecified)	2	1	nt	nt	-8	nt	nt	nt
CN1CCN(C2=C(Cl)C(=O)N(CCc3ccccc3)C2=O)CC1	54*	51*	0	-20	30	2	20	30
CCn1c(CSc2nccn2C)nc2cc(C(=O)O)ccc21	65*	57*	-2	-9	45*	19	33*	44*	GLD1 RNA confirm=40*

From PubChem
